Anthrax LF prot: blocks Bacillus anthracis lethal factor protease; AID 588501; multiplex microsphere protease cleavage assay, LF; 0.12% of 360,000 active; inhibition, % at 10 µM; P15917; also: plate controls were buffer without enzyme for full effect and enzyme alone for no effect
Mtb FBA inh: inhibits M. tuberculosis FBA enzyme | P9WQA3 | purified M. tuberculosis FBA, fluorescence read-out | inhibition, % at 1 µM | 2.3% of 360,000 active; in the data active = inhibition above about 27%;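 also: 0% = vehicle and 100% = reference inhibitor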
Target sequence (P9WQA3 whole entry, looked up): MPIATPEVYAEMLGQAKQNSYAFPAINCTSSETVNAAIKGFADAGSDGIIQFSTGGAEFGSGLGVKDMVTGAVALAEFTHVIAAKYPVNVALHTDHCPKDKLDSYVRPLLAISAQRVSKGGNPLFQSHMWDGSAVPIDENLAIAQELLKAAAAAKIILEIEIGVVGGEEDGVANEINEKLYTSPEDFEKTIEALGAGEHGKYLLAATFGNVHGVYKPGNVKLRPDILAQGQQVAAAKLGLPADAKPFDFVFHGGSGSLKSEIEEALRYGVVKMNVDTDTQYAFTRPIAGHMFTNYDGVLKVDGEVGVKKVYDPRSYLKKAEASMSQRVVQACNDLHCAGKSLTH
BoNT F protease: inhibitors of Botulinum neurotoxin F light chain protease; Multiplex microsphere protease cleavage assay, flow cytometry; inhibition, % at 10 µM; 0.22% of 360,000 active; in the data active = inhibition above about 35%, passing the limit was not always enough; inconclusive = no clear call, values can overlap the other calls; also: plate controls were buffer without enzyme for full effect and enzyme alone for no effect
GDH-TPI inh: counter-screen for M. tuberculosis FBA inhibitors: GDH-TPI coupled enzymes; GDH-TPI coupled enzyme counterscreen, NADH absorbance; 1.2% of 360,000 active; inhibition, % at 4.8 µM; in the data active = inhibition above about 30%;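 also: 0% = DMSO wells and 100% = wells lacking the enzyme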
Autofluor counter: flagged as autofluorescent in microsphere protease counterscreen. 3.1% of 360,000 active. fluorescence intensity (no concentration beside the values). compound autofluorescence counterscreen, microsphere flow cytometry; active compounds read high; in the data active = fluorescence intensity above about 16000; inconclusive = no clear call, values can overlap the other calls
BoNT A protease: BoNT A light chain protease inhibition; AID 588499; 0.17% of 360,000 active; inhibition, % at 10 µM; multiplex microsphere protease substrate cleavage, flow cytometry; also: plate controls were buffer without enzyme for full effect and enzyme alone for no effect
* = called active by the depositor. Rows were chosen to be rich in hits. Some 6.6% of all compounds tested hit in one or more screens of this group. Rule as the data show it, unless noted: active = inhibition above about 30%; inconclusive = no clear call, values can overlap the other calls; inactive = below that.

Screening COc1ccc2[nH]c3c(=O)n(CCN4CCOCC4)cnc3c2c1 returned Anthrax LF prot -2, Mtb FBA inh 152*, BoNT F protease -6, GDH-TPI inh 31*, Autofluor counter 3386 and BoNT A protease 0.
O=S1(=O)CC(N2CCN(CCO)CC2)CN1Cc1cn(Cc2cccc(C(F)(F)F)c2)nn1 (stereo not drawn) was read as Anthrax LF prot 4, BoNT F protease -1, Autofluor counter 6125 and BoNT A protease 0.
O=C1C2CC=CCC2C(=O)N1CC(=O)N(Cc1ccccc1)C1CCS(=O)(=O)C1 (stereo not drawn) was read as Anthrax LF prot -4, Mtb FBA inh -5, BoNT F protease 4, GDH-TPI inh -3, Autofluor counter 22395* and BoNT A protease 1.
Screening COc1ccc(OC)c(/C=N/NC(=O)c2cc3c(OC)cccc3[nH]2)c1 returned Anthrax LF prot -9, Mtb FBA inh 6, BoNT F protease inconclusive, GDH-TPI inh 61*, Autofluor counter 4321 and BoNT A protease 1.
N#C/C(=C\c1c(N2CCOCC2)nc2ccccn2c1=O)C(=O)NC1CCS(=O)(=O)C1 (stereo not drawn) was read as Anthrax LF prot 0, Mtb FBA inh active, BoNT F protease 4, GDH-TPI inh 13, Autofluor counter 5427 and BoNT A protease 0.
`Cc1ccc2[nH]cc(C(=O)CN3CCN(C)CC3)c2c1` gave Anthrax LF prot -2, Mtb FBA inh -1, BoNT F protease -2, GDH-TPI inh 7, Autofluor counter 23399* and BoNT A protease inconclusive.
For CCOC(=O)C1=NN(N=O)C2(CC(=O)N(c3cc(C)cc(C)c3)C2=O)C1 (stereo not drawn) the results were Anthrax LF prot -2, Mtb FBA inh 2, BoNT F protease -9, GDH-TPI inh -2, Autofluor counter 24546* and BoNT A protease -4.
`Cc1ccc(S(=O)(=O)NN=CC2(c3ccccc3)CC2)cc1` gave Anthrax LF prot 2, Mtb FBA inh 0, BoNT F protease 3, GDH-TPI inh -6, Autofluor counter 3571 and BoNT A protease 0.
`Cc1nc2ncnn2c(N2CCCC(C(=O)Nc3ccc4c(c3)CCC4)C2)c1C` (stereo not drawn) gave Anthrax LF prot -3, Mtb FBA inh -2, BoNT F protease -4, GDH-TPI inh 9, Autofluor counter 10343 and BoNT A protease -1.
COC(=O)c1ccc(C(=O)OC)c(NC(=S)N2CCC(C(N)=O)CC2)c1 was read as Anthrax LF prot -9, Mtb FBA inh 18, BoNT F protease -2, GDH-TPI inh 2, Autofluor counter 3280 and BoNT A protease 0.
COc1ccc(CNC(=O)Nc2ccc3c(c2)c(=O)n(C)n3Cc2cccc(C(F)(F)F)c2)cc1 was read as Anthrax LF prot -8, Mtb FBA inh 128*, BoNT F protease -9, GDH-TPI inh 6, Autofluor counter 3858 and BoNT A protease 0.
`CCOC(=O)c1cnc(-n2nc(C)cc2C)nc1N1CCOCC1` gave Anthrax LF prot -3, Mtb FBA inh 0, BoNT F protease 0, GDH-TPI inh 6, Autofluor counter 23062* and BoNT A protease 0.
For COc1cccc(C2C(C(=O)OC(C)C)=C(C)Nc3ncnn32)c1 (stereo not drawn) the results were Anthrax LF prot -10, Mtb FBA inh -1, BoNT F protease -5, GDH-TPI inh -15, Autofluor counter 20726* and BoNT A protease inconclusive.

Bioassay records from PubChem.
